The panel holds about 83,000 compounds, 20% with a hit somewhere; the sample as a whole holds those more often.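 Activity criterion: percent growth below 10, measured after cells in 96-well plates were exposed to a single compound concentration for 48 hours.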 Calls of active or inactive are those of the source.
Experiments:
Assay in all cases: NCI-60 one-dose screen, 48 h (100 = growth as untreated, 0 = no growth, -100 = all killed)
Conditions in all cases: 10 µM unless noted
T-47D breast = system: T-47D breast
BT-549 breast = system: BT-549 breast
MDA-MB-435 melanoma = system: MDA-MB-435 melanoma
SW-620 colon = system: SW-620 colon
MCF7 breast = system: MCF7 breast
HCT-116 colon = system: HCT-116 colon
HCC-2998 colon = system: HCC-2998 colon
KM12 colon = system: KM12 colon

Measured: growth

CC(C)C1C2=C(NCCN1C(=O)Cc1ccccc1)C(C)(C)N(Cc1ccccc1)C2=O (stereo not given)
inactive: T-47D breast 91.8% | BT-549 breast 99.7% | MDA-MB-435 melanoma 99.2% | SW-620 colon 92.5% | MCF7 breast 95.3% | HCT-116 colon 91.7% | HCC-2998 colon 101% | KM12 colon 107%

CC(=O)[C@@H]1CC[C@]2(C(=O)n3ccnc3)CC[C@]3(C)[C@H](CC[C@@H]4[C@@]5(C)Cc6c([nH]c7ccccc67)C(C)(C)[C@@H]5CC[C@]43C)[C@@H]12
inactive: T-47D breast 78% | BT-549 breast 99.1% | MDA-MB-435 melanoma 101% | SW-620 colon 90.8% | MCF7 breast 71.9% | HCT-116 colon 83.9% | HCC-2998 colon 109% | KM12 colon 84.2%

COc1ccc(-c2nc(SC)nc(N3CCOCC3)c2C#N)cc1
inactive: T-47D breast 72.9% | BT-549 breast 83.7% | MDA-MB-435 melanoma 99.3% | SW-620 colon 103% | MCF7 breast 90.6% | HCT-116 colon 103% | HCC-2998 colon 99.7% | KM12 colon 99.9%

COc1ccc(Cn2nc(-c3cc(OC)c(OC)c(OC)c3)c3c2CCc2cnoc2-3)cc1OC
inactive: T-47D breast 65.8% | BT-549 breast 61.1% | SW-620 colon 48% | MCF7 breast 29.8% | HCT-116 colon 46.6% | HCC-2998 colon 70.5% | KM12 colon 54%
active: MDA-MB-435 melanoma -7.19%

CCOC(=O)c1c(C)nc2c(c1N)C(=O)C(=O)N2Cc1ccc(C(F)(F)F)cc1
active: MDA-MB-435 melanoma 6.09%
inactive: T-47D breast 44% | BT-549 breast 53.4% | SW-620 colon 35.6% | MCF7 breast 11.7% | HCT-116 colon 27.2% | HCC-2998 colon 98.1% | KM12 colon 27.8%

COc1ccc(/C=C\c2nc3ccccc3s2)cc1OP(=O)(O)O
inactive: T-47D breast 41.4% | BT-549 breast 44.3% | SW-620 colon 23.2% | MCF7 breast 21.7% | HCT-116 colon 25.9% | HCC-2998 colon 66.9% | KM12 colon 31.4%
active: MDA-MB-435 melanoma -70.4%

COc1ccc(C(=O)/C=C/c2c(OC)cc(OC)cc2OC)c(OC)c1
active: MDA-MB-435 melanoma -20.2%
inactive: T-47D breast 19% | BT-549 breast 12.3% | SW-620 colon 16.6% | MCF7 breast 21.4% | HCT-116 colon 18.2% | HCC-2998 colon 41.7% | KM12 colon 15.6%

FC(F)(F)Oc1cccc(-c2cc(NCCCCCCNc3cc(-c4cccc(OC(F)(F)F)c4)nc4ccc(N5CCCC5)cc34)c3cc(N4CCCC4)ccc3n2)c1
inactive: BT-549 breast 105%
active: T-47D breast -46.4% | MDA-MB-435 melanoma -87.6% | SW-620 colon -78.8% | MCF7 breast -64.7% | HCT-116 colon -66.6% | HCC-2998 colon -85.3% | KM12 colon -90.4%

COc1cc2nc(-c3ccc(C(F)(F)F)cc3)cc(OCCCN3CCC(O)CC3)c2cc1OC
active: MDA-MB-435 melanoma -29%
inactive: T-47D breast 24.7% | BT-549 breast 26.5% | SW-620 colon 15.9% | MCF7 breast 37.3% | HCT-116 colon 15% | HCC-2998 colon 52.5% | KM12 colon 26.5%

c1cnc2nc3c(cc2c1)oc1ccccc13
inactive: T-47D breast 100% | BT-549 breast 98.8% | MDA-MB-435 melanoma 103% | SW-620 colon 99.4% | MCF7 breast 86.6% | HCT-116 colon 101% | HCC-2998 colon 100% | KM12 colon 98.2%

COc1ccncc1C#Cc1cncc(C(=O)Nc2ccc(CN3CCN(C)CC3)c(C(F)(F)F)c2)c1
inactive: T-47D breast 55.9% | BT-549 breast 50.9% | MDA-MB-435 melanoma 15.4% | HCC-2998 colon 40.9%
active: SW-620 colon 4.42% | MCF7 breast 6.1% | HCT-116 colon 8.44% | KM12 colon 6.75%

O=S(=O)(NCCNc1nccc(-c2c(-c3cccc(F)c3)nc3occn23)n1)c1cccc2ccccc12
inactive: T-47D breast 29.9% | BT-549 breast 78.3% | MDA-MB-435 melanoma 32.8% | SW-620 colon 72.1% | MCF7 breast 27.8% | HCT-116 colon 36.1% | HCC-2998 colon 79.7% | KM12 colon 49.6%

N#Cc1cc(-c2nc3ccccc3s2)c(=O)n(NS(=O)(=O)c2ccc(Cl)cc2)c1N
inactive: T-47D breast 96.6% | BT-549 breast 105% | MDA-MB-435 melanoma 101% | SW-620 colon 97.7% | MCF7 breast 99.9% | HCT-116 colon 98.5% | HCC-2998 colon 111% | KM12 colon 102%

Cc1[nH]n(-c2cccc(Cl)c2)c(=O)c1/C=C1\C=Nc2ccc(Br)cc21
active: T-47D breast -47.4% | HCT-116 colon -76%
inactive: BT-549 breast 41.5% | MDA-MB-435 melanoma 43.9% | SW-620 colon 17.2% | MCF7 breast 33.9% | HCC-2998 colon 63.5% | KM12 colon 47.2%

O=C1c2cccnc2C(=O)c2nc3cc(N4CCN(C5CC5)CC4)ccc3nc21
inactive: T-47D breast 22.5%
active: BT-549 breast -93.7% | MDA-MB-435 melanoma -87.4% | SW-620 colon -37.8% | MCF7 breast -56.1% | HCT-116 colon 0.851% | HCC-2998 colon -80.8% | KM12 colon 9.27%

CCCCCN1C=C/C(=C\C(=O)N(C)c2cccc3ccccc23)c2ccccc21
inactive: T-47D breast 87.9% | BT-549 breast 99.4% | MDA-MB-435 melanoma 100% | SW-620 colon 94.3% | MCF7 breast 91.3% | HCT-116 colon 86.9% | HCC-2998 colon 102% | KM12 colon 103%

C#CC(=O)Nc1cccc2c1cc(C)n2-c1nc2c(c(NCc3ccccc3)n1)CCCC2
active: T-47D breast -41.4% | BT-549 breast -47.3% | MDA-MB-435 melanoma -81.4% | SW-620 colon -59.3% | MCF7 breast -39.8% | HCT-116 colon -70.3% | HCC-2998 colon -89.9% | KM12 colon -27.6%

NC(=S)N/N=C/c1ccc(OC(=O)COc2cc(Cl)c(Cl)cc2Cl)cn1
inactive: T-47D breast 49.3% | BT-549 breast 64.3% | MDA-MB-435 melanoma 71.7% | SW-620 colon 59.6% | MCF7 breast 28.5% | HCT-116 colon 67.9% | HCC-2998 colon 63.7% | KM12 colon 70.9%

CC(=O)N1N=C(c2cccc(Nc3ccncc3)c2)CC1c1ccc2c(c1)OCO2 (stereo not given)
inactive: T-47D breast 74.1% | MDA-MB-435 melanoma 35.1% | SW-620 colon 86.2% | MCF7 breast 71.4% | HCC-2998 colon 94.2% | KM12 colon 88.2%
active: BT-549 breast -44.5% | HCT-116 colon -52.3%

COc1ccc(NC(=O)c2sc3nc(C)c(C(=O)CCc4cccc(OC)c4)cc3c2N)cc1
active: MDA-MB-435 melanoma -10.4%
inactive: T-47D breast 67.6% | BT-549 breast 79.6% | SW-620 colon 64.7% | MCF7 breast 16.5% | HCT-116 colon 45.6% | HCC-2998 colon 56% | KM12 colon 56.1%

C=CCn1c(SCC(=O)Nc2ccc(C(=O)/C=C/c3cc(OC)c(OC)c(OC)c3)cc2)nnc1-c1cc(OC)c(OC)c(OC)c1
active: MDA-MB-435 melanoma 3.79% | SW-620 colon -9.49% | MCF7 breast 7.87% | HCT-116 colon -70.9% | KM12 colon 1.11%
inactive: T-47D breast 60.7% | BT-549 breast 52.3% | HCC-2998 colon 20.2%

C=C(C)[C@@H]1CC[C@]2(C(=O)O)CC[C@]3(C)[C@H](CC[C@@H]4[C@@]5(C)C[C@@H](CC#Cc6ccc(Br)cc6)C(=O)C(C)(C)[C@@H]5CC[C@]43C)[C@@H]12
inactive: T-47D breast 48.3% | BT-549 breast 69.8% | MDA-MB-435 melanoma 42.4% | SW-620 colon 42.1% | MCF7 breast 49% | HCT-116 colon 39.4% | HCC-2998 colon 61.4% | KM12 colon 40.3%

CCCCCCC/C=C/[C@H]1O[C@]2(O)C(=O)C=C3C[C@@H](O[C@@H]4O[C@H](CO)[C@@H](O)C(O)[C@@H]4O)C[C@@H]3[C@H]2C=C1C (stereo not given in full)
inactive: HCC-2998 colon 32.8% | KM12 colon 15.5%
active: T-47D breast -9.2% | BT-549 breast -18.6% | MDA-MB-435 melanoma -19.9% | SW-620 colon -28.5% | MCF7 breast 8.66% | HCT-116 colon -45.9%

O=C1NC(=S)NC(=O)C1=Cc1cn(Cc2ccccn2)c2ccccc12
inactive: T-47D breast 89.8% | BT-549 breast 66.8% | MDA-MB-435 melanoma 21.3% | SW-620 colon 48.3% | MCF7 breast 34.6% | HCC-2998 colon 54.2% | KM12 colon 57.2%
active: HCT-116 colon 2.36%

COc1c(Cl)cc(Cl)c2ccc(C=C3C(=O)NC(=S)NC3=O)nc12
inactive: T-47D breast 101% | BT-549 breast 90.2% | MDA-MB-435 melanoma 106% | SW-620 colon 104% | MCF7 breast 90.7% | HCC-2998 colon 99.2% | KM12 colon 112%
active: HCT-116 colon -76.2%

CCCCCN1C=C/C(=C\C(=O)N(C)c2ccc(Br)cc2)c2ccccc21
inactive: T-47D breast 84.3% | BT-549 breast 108% | MDA-MB-435 melanoma 101% | SW-620 colon 94.4% | MCF7 breast 91% | HCT-116 colon 80.7% | HCC-2998 colon 102% | KM12 colon 103%

CCNC(=S)NNC(=O)c1cc2ccc1CCc1ccc(cc1)CC2
inactive: T-47D breast 95.8% | BT-549 breast 102% | MDA-MB-435 melanoma 100% | SW-620 colon 101% | MCF7 breast 93.6% | HCT-116 colon 92.5% | HCC-2998 colon 103% | KM12 colon 102%

CCn1ccnc1C(=O)/C=C/c1ccc(CC(=O)Nc2ccc(F)cc2)cc1
active: BT-549 breast 4.63% | SW-620 colon 6.04% | HCT-116 colon 1.33% | KM12 colon -14.3%
inactive: T-47D breast 24.5% | MDA-MB-435 melanoma 20% | MCF7 breast 25.2% | HCC-2998 colon 78.8%

COc1ccc(C2CC(c3cccc(Nc4ccncc4)c3)=NN2c2cc(Cl)cc(Cl)c2)cc1 (stereo not given)
active: MDA-MB-435 melanoma -77.1% | SW-620 colon -87.5% | MCF7 breast -31.7% | HCC-2998 colon -46.5% | KM12 colon -80%
inactive: T-47D breast 73.8% | BT-549 breast 109% | HCT-116 colon 83.9%

CCN(CC)CCCC(C)Nc1c2c(nc3ccc(OC)cc13)CCCC2 (stereo not given)
inactive: T-47D breast 113% | BT-549 breast 101% | MDA-MB-435 melanoma 103% | SW-620 colon 103% | MCF7 breast 91.4% | HCT-116 colon 73.6% | HCC-2998 colon 103% | KM12 colon 106%

Reference: PubChem BioAssay (NCI)
